For 1 sequence, binding signal results are on record in paper PMC7862700, “An all-to-all approach to the identification of sequence-specific readers for epigenetic DNA modifications on cytosine”.

Common to all, as to experiment: DAPPL (digital affinity profiling via proximity ligation, sequencing); 10 mM Tris-HCl pH 7.5, 50 mM NaCl, 1 mM DTT, 4% glycerol, room temperature, 30 min; GST-TFs on glutathione beads, 16-mer random dsDNA library, 0.1% formaldehyde crosslink after washing; high values mean tight binding
One assay concerns the target T1, FLI1 (Homo sapiens, UniProt Q01543 1-452).
T1 sequence: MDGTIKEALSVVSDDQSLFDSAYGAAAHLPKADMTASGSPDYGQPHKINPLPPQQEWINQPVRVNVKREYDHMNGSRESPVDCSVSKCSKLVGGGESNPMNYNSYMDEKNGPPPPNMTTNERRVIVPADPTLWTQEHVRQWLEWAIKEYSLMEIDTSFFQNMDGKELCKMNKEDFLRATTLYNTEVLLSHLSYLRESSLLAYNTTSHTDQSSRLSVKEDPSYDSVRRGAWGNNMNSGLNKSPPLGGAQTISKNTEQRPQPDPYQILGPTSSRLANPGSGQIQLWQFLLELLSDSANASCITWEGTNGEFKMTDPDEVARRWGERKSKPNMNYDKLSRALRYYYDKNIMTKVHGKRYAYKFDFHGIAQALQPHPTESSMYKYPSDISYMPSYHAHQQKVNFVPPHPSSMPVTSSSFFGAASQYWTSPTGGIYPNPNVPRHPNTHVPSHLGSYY
The conditions noted are these: protein: recombinant; tags: N-terminal GST; dsDNA, one strand shown. A digest of the protocol:
(§1)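 Pools were built from human transcription factors expressed in yeast as GST fusions, captured on glutathione beads and DNA-barcoded, along with a tag-only sample. Incubation with 200 nmole of a 16-mer random double-stranded DNA library lasted 30 min at room temperature in Tris/NaCl/DTT/glycerol buffer, and was followed by washing, 0.1% formaldehyde crosslinking, proximity ligation, PCR amplification and Illumina NextSeq500 sequencing. Binding signal is the quotient of each hexamer's read frequency for a factor and its frequency for the tag-only sample.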

In the next assay the target is T2, ELK1 (Homo sapiens, UniProt P19419 1-428).
T2 sequence: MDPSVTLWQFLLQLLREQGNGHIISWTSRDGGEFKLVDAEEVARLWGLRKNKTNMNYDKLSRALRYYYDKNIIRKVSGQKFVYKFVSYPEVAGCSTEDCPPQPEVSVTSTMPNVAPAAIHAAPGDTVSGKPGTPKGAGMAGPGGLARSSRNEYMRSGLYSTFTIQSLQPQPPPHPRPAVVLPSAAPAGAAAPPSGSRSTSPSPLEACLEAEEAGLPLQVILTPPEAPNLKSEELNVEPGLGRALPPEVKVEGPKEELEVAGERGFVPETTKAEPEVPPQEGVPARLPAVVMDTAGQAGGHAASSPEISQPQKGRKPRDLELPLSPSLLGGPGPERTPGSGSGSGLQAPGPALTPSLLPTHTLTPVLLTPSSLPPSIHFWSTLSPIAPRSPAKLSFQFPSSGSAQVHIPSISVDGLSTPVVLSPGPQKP
To be noted: protein: recombinant; tags: N-terminal GST; dsDNA, one strand shown. A digest of the protocol: as §1

Another assay has as its target T3, GABPA (Homo sapiens, UniProt Q06546 1-454).
T3 sequence: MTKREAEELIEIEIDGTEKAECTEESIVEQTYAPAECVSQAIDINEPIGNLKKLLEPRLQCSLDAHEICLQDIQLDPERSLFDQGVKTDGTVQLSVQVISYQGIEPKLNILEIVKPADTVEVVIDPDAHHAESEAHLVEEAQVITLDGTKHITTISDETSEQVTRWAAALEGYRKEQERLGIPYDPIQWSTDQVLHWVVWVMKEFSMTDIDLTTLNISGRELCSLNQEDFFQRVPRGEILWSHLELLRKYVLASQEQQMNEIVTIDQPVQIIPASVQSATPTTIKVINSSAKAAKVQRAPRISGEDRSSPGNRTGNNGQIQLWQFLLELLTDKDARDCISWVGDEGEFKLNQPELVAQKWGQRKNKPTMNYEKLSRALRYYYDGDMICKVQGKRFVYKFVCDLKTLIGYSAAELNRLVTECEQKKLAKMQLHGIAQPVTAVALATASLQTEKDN
To be noted: protein: recombinant; tags: N-terminal GST; dsDNA, one strand shown. In short, it runs like this:
as §1

In a further assay the target is T4, ERG (Homo sapiens, UniProt P11308 1-479).
T4 sequence: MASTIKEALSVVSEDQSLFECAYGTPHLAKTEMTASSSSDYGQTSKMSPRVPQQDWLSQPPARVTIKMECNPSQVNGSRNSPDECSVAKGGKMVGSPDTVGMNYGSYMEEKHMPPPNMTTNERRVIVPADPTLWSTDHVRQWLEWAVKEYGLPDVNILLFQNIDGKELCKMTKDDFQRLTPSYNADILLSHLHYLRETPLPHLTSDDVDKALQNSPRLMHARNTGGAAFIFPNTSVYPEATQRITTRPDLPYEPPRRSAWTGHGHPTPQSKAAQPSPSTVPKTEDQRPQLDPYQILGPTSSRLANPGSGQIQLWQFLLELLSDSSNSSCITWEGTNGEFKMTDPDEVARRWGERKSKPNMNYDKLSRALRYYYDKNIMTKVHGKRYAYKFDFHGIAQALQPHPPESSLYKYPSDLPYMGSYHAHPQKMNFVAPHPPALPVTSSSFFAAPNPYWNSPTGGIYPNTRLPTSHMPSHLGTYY
The conditions noted are these: protein: recombinant; tags: N-terminal GST; dsDNA, one strand shown. In short, it runs like this:
as §1

For another assay, the target named is ELF1 (Homo sapiens, UniProt P32519 1-619). The conditions noted are these: protein: recombinant; tags: N-terminal GST; dsDNA, one strand shown. In short, it runs like this: as §1
The target of another assay is T5, EHF (Homo sapiens, UniProt Q9NZC4 1-300).
T5 sequence: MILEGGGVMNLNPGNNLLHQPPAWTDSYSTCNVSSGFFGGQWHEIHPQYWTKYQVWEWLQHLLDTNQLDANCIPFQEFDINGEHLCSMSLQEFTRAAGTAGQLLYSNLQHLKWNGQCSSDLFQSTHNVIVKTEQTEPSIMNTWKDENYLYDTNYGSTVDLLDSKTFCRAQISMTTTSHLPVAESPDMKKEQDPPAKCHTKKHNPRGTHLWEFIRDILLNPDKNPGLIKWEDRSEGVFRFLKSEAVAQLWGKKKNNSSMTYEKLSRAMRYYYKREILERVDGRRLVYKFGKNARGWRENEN
The conditions noted are these: protein: recombinant; tags: N-terminal GST; dsDNA, one strand shown. In short, it runs like this: as §1

In another assay the target is SPI1 (Homo sapiens, UniProt P17947 1-270). To be noted: protein: recombinant; tags: N-terminal GST; dsDNA, one strand shown. A digest of the protocol: as §1
In another assay the target is SPIB (Homo sapiens, UniProt Q01892 1-262). The conditions noted are these: protein: recombinant; tags: N-terminal GST; dsDNA, one strand shown. A digest of the protocol: as §1
Another assay addresses T6, ELK3 (Homo sapiens, UniProt P41970 1-407).
T6 sequence: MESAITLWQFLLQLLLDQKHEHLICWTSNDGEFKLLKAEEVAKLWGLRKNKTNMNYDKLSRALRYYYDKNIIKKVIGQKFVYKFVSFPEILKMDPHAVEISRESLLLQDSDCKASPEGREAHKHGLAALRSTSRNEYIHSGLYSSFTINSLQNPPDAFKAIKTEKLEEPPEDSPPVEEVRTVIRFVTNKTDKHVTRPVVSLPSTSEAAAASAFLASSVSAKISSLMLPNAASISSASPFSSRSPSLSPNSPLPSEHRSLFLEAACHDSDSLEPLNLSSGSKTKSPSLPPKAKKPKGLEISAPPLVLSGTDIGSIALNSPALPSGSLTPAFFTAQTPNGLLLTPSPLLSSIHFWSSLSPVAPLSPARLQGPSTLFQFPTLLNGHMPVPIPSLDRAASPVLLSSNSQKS
The conditions noted are these: protein: recombinant; tags: N-terminal GST; dsDNA, one strand shown. A digest of the protocol:
as §1

The target in another assay is T7, FEV (Homo sapiens, UniProt Q99581 1-238).
T7 sequence: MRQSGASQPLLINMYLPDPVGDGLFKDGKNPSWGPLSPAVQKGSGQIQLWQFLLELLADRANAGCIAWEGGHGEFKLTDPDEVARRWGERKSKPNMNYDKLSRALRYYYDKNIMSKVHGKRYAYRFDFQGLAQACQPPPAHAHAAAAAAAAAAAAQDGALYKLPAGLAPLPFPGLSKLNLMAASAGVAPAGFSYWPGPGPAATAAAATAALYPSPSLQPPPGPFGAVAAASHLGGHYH
To be noted: protein: recombinant; tags: N-terminal GST; dsDNA, one strand shown. A digest of the protocol:
as §1

For the next assay, the target named is ETV5 (Homo sapiens, UniProt P41161 1-510). To be noted: protein: recombinant; tags: N-terminal GST; dsDNA, one strand shown. In short, it runs like this:
as §1

The next assay has as its target HSF1 (Homo sapiens, UniProt Q00613 1-529). The conditions noted are these: protein: recombinant; tags: N-terminal GST; chain copies: 3; dsDNA, one strand shown. A digest of the protocol:
as §1

The next assay concerns the target T8, SPIC (Homo sapiens, UniProt Q8N5J4 1-248).
T8 sequence: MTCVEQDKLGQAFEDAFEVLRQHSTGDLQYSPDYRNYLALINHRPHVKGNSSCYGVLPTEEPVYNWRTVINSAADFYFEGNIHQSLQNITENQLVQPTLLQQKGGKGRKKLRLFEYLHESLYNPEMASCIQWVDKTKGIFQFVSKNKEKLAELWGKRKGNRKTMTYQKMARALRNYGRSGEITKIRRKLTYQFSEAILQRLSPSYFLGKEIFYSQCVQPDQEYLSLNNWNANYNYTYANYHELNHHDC
The conditions noted are these: protein: recombinant; tags: N-terminal GST; dsDNA, one strand shown. A digest of the protocol:
as §1

The next assay addresses ELF4 (Homo sapiens, UniProt Q99607 1-663). To be noted: protein: recombinant; tags: N-terminal GST; dsDNA, one strand shown. In short, it runs like this: as §1
The next assay addresses T9, ELK4 (Homo sapiens, UniProt P28324-2 1-405).
T9 sequence: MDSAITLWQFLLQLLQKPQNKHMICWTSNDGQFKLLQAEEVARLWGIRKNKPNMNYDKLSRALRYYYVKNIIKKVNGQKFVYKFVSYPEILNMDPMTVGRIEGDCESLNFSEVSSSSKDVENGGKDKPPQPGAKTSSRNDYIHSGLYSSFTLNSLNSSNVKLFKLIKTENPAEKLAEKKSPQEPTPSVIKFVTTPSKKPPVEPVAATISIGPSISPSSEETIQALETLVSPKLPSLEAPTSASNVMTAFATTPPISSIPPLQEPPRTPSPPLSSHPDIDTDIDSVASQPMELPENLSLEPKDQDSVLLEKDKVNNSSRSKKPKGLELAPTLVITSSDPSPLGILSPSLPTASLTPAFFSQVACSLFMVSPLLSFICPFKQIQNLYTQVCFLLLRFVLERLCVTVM
The conditions noted are these: protein: recombinant; tags: N-terminal GST; dsDNA, one strand shown. In short, it runs like this:
as §1

Another assay deals with T10, ETV2 (Homo sapiens, UniProt O00321 1-342).
T10 sequence: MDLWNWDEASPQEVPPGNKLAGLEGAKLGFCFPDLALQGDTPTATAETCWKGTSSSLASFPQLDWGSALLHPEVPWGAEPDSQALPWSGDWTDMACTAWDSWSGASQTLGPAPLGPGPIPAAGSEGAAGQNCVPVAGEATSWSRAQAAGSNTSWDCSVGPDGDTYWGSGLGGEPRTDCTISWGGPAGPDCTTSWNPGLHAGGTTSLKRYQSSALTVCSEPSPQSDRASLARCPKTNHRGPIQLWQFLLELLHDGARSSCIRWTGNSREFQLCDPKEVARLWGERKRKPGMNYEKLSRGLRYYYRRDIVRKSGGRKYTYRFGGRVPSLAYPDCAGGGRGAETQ
The conditions noted are these: protein: recombinant; tags: N-terminal GST; dsDNA, one strand shown. In short, it runs like this:
as §1

A further assay addresses T11, ELF3 (Homo sapiens, UniProt P78545 1-371).
T11 sequence: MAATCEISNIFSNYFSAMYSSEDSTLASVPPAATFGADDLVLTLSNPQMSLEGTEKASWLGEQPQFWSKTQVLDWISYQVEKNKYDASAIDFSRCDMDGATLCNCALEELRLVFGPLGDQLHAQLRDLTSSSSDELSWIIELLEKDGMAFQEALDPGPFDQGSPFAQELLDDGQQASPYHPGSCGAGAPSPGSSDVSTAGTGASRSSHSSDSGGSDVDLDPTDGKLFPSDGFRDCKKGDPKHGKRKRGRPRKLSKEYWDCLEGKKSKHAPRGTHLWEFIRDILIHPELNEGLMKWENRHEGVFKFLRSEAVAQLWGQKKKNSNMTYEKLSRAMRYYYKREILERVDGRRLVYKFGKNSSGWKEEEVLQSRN
The conditions noted are these: protein: recombinant; tags: N-terminal GST; dsDNA, one strand shown. In short, it runs like this: as §1

A further assay deals with CRX (Homo sapiens, UniProt O43186 1-299). To be noted: protein: recombinant; tags: N-terminal GST; dsDNA, one strand shown. In short, it runs like this:
as §1

A further assay concerns the target ETV1 (Homo sapiens, UniProt P50549 1-477). To be noted: protein: recombinant; tags: N-terminal GST; dsDNA, one strand shown. A digest of the protocol:
as §1

Sequence of ELF1 (P32519 whole entry): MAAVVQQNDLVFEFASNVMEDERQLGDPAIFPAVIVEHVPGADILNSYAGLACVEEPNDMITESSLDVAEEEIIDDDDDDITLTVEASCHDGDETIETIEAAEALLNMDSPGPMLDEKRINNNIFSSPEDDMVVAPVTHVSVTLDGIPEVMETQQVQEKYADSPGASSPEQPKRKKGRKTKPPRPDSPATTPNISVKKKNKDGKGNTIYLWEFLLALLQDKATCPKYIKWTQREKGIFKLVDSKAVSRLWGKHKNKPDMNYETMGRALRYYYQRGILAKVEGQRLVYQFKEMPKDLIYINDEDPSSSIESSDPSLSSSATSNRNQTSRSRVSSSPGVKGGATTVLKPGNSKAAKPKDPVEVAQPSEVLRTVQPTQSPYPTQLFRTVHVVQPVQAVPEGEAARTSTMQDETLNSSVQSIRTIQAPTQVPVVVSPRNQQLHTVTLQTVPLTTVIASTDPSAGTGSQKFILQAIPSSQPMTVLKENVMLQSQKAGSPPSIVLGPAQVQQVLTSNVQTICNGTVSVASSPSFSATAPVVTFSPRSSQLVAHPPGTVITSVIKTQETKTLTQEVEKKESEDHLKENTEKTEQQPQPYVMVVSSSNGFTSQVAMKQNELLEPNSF
Sequence of HSF1 (Q00613 whole entry): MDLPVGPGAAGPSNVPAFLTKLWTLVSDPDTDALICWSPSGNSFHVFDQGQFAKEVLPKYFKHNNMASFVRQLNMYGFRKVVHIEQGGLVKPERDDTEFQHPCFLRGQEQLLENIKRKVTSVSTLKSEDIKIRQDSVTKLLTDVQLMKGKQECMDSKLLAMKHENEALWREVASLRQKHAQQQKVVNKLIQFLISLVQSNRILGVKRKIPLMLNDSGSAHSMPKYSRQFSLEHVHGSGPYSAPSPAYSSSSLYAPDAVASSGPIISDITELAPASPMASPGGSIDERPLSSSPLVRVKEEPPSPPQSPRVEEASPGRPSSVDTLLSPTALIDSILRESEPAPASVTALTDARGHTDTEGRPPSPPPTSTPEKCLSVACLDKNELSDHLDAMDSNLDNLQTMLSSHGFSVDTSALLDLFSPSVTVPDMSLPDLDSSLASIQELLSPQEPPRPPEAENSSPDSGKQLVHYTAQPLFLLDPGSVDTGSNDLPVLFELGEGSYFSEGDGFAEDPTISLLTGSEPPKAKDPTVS
Sequence of SPIB (Q01892 whole entry): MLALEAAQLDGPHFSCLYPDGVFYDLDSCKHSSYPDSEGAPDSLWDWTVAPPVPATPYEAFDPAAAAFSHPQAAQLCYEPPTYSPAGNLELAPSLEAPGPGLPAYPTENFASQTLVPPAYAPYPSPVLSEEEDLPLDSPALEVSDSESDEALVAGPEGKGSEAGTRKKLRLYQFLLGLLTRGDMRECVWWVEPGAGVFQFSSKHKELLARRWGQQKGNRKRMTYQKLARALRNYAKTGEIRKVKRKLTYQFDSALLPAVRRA
Sequence of ELF4 (Q99607 whole entry): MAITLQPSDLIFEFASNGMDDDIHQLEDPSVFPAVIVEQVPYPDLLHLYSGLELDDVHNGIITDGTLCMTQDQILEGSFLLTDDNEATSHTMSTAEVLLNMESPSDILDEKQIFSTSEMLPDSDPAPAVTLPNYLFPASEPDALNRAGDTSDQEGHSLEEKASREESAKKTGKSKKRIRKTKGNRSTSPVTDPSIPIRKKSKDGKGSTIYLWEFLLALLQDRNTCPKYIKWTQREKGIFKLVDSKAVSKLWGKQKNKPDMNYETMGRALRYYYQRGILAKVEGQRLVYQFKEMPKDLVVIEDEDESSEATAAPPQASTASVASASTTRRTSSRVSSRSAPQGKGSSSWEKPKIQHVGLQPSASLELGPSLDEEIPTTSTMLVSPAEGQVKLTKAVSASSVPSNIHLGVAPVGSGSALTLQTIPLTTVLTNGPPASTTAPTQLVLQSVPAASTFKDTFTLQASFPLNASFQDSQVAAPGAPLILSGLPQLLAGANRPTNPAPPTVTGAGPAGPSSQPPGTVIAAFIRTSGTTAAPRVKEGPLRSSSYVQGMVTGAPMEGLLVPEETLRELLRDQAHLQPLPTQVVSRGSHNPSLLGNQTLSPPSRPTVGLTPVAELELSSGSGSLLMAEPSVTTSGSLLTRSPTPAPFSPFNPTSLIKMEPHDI
Sequence of ETV5 (P41161 whole entry): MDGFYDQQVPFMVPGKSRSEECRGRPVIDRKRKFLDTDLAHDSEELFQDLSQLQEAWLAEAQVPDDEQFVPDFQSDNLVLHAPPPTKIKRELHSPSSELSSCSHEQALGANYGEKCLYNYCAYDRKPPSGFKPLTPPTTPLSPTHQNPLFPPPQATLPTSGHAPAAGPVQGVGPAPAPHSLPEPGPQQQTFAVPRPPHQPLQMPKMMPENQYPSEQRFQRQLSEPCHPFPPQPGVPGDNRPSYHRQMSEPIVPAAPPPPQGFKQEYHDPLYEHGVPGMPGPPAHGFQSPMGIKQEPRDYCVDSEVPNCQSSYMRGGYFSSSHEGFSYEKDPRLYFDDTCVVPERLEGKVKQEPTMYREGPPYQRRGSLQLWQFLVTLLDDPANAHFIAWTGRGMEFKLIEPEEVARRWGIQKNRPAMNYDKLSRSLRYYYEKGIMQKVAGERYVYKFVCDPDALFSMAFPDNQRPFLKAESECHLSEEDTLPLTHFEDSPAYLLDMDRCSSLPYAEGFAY
Sequence of ETV1 (P50549 whole entry): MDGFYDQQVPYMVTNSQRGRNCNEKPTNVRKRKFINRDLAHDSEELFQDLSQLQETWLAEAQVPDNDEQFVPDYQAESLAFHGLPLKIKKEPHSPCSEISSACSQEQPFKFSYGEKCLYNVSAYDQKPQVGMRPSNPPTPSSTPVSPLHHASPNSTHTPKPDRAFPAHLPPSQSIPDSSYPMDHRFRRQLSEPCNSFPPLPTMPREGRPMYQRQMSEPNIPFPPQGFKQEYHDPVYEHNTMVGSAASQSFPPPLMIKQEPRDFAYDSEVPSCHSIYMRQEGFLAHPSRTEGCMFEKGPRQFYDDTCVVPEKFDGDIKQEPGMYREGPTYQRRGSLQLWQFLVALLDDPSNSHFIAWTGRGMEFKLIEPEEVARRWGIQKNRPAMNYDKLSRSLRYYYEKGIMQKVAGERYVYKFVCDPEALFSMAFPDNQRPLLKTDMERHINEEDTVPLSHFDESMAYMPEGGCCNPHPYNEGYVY
Sequence of CRX (O43186 whole entry): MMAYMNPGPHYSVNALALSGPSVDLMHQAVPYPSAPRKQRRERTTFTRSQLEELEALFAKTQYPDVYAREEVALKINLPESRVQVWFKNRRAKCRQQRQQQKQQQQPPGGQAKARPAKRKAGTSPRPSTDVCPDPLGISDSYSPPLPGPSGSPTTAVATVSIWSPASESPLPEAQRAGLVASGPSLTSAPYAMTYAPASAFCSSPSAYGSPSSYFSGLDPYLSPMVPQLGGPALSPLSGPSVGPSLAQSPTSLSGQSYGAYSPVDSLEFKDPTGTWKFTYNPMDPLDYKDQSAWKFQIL

Take TGCACT: the binding signal in the assay with FLI1 was 1.37 fold enrichment (6-mer frequency, TF over GST control); with ELK1, 1.58 fold enrichment (6-mer frequency, TF over GST control); with GABPA it was 1.4 fold enrichment (6-mer frequency, TF over GST control); with ERG, 1.43 fold enrichment (6-mer frequency, TF over GST control); with ELF1, 1.42 fold enrichment (6-mer frequency, TF over GST control); in the assay with EHF, 1.3 fold enrichment (6-mer frequency, TF over GST control). Besides, the binding signal is 1.68 fold enrichment (6-mer frequency, TF over GST control) with SPI1; 1.21 fold enrichment (6-mer frequency, TF over GST control) with SPIB; 1.26 fold enrichment (6-mer frequency, TF over GST control) with ELK3; 1.51 fold enrichment (6-mer frequency, TF over GST control) in the assay with FEV; 1.37 fold enrichment (6-mer frequency, TF over GST control) with ETV5; 1.02 fold enrichment (6-mer frequency, TF over GST control) with HSF1. Further, the binding signal with SPIC is 1.33 fold enrichment (6-mer frequency, TF over GST control); with ELF4, 1.33 fold enrichment (6-mer frequency, TF over GST control); in the assay with ELK4 it was 1.31 fold enrichment (6-mer frequency, TF over GST control); with ETV2, 1.46 fold enrichment (6-mer frequency, TF over GST control); with ELF3, 1.55 fold enrichment (6-mer frequency, TF over GST control); with CRX, 1.06 fold enrichment (6-mer frequency, TF over GST control). For the same sequence, the binding signal in the assay with ETV1 is 1.33 fold enrichment (6-mer frequency, TF over GST control).
